The structures appear in SMILES notation. Structures can show the parent of a compound that is named as a salt. ± gives the standard error. About 130 (10%) of roughly 1,300 compounds showed an effect of 50% or more. For the sample, strong results were picked, then their nearest neighbours and some compounds at random.

The assay relates to Trichoderma virens ATCC 9645. The assay is described as follows: growth yield (OD600) with compound + IPBC relative to untreated control; higher = less growth inhibition. The settings on record: compound concentration: 100 uM, IPBC concentration: 200 ng/ml. A digest of the protocol:
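Spores of Trichoderma virens ATCC 9645, taken from potato dextrose agar plates grown for 7 days, were suspended at 15,000 spores ml^−1 in potato dextrose broth. In 96-well plates, 100 μl aliquots held library compounds at 100 μM final, either alone or together with a biocide at 200 ng ml^−1, and were grown at 30 °C. A BioTek EL800 read OD600 at 40 h and 72 h. Growth values are given relative to the control lacking both agents and are means of duplicate screens.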

For `CN1CCCC(CC2c3ccccc3Sc3ccccc32)C1` (configuration not stated) [Metixene hydrochloride] + CCCCNC(=O)OCC#CI [3-iodo-2-propynyl butylcarbamate (IPBC)], the growth yield runs as follows: (40 h) 48.9 ± 2.2%; (72 h) 85.3 ± 2%.
Take `Cc1ncc(CO)c(CO)c1O` [Pyridoxine hydrochloride] + CCCCNC(=O)OCC#CI [3-iodo-2-propynyl butylcarbamate (IPBC)]: the growth yield is 79.58 ± 0.79% (40 h) and 85.7 ± 2.2% (72 h).
For `CCN(CC)CCOC(=O)C(Cc1cccc2ccccc12)CC1CCCO1` (configuration not stated) [Nafronyl oxalate] + CCCCNC(=O)OCC#CI [3-iodo-2-propynyl butylcarbamate (IPBC)], the growth yield by setting is: (40 h) 71.5 ± 1.3%; (72 h) 87.36 ± 0.1%.
Turning to `CO[C@H]1/C=C/O[C@@]2(C)Oc3c(C)c(O)c4c(O)c(c(/C=N/N5CCN(C6CCCC6)CC5)c(O)c4c3C2=O)NC(=O)/C(C)=C\C=C\[C@H](C)[C@H](O)[C@@H](C)[C@@H](O)[C@@H](C)[C@H](OC(C)=O)[C@@H]1C` [Rifapentine] + CCCCNC(=O)OCC#CI [3-iodo-2-propynyl butylcarbamate (IPBC)], the growth yield runs as follows: (40 h) 90.2 ± 0.95%; (72 h) 94.5 ± 2.6%.
For the compound `NC[C@H]1CC[C@H](C(=O)O)CC1` [Tranexamic acid] + CCCCNC(=O)OCC#CI [3-iodo-2-propynyl butylcarbamate (IPBC)], the growth yield reads like this: (40 h) 100 ± 3.8%; (72 h) 104 ± 1.1%.
In the same order, the values of `CCC1(c2ccccc2)NC(=O)N(C)C1=O` (configuration not stated) [Mephenytoin] + CCCCNC(=O)OCC#CI [3-iodo-2-propynyl butylcarbamate (IPBC)] are 88.5 ± 2.4% and 100 ± 9.9%.
Take `CN(C)[C@@H]1C(O)=C(C(N)=O)C(=O)[C@@]2(O)C(O)=C3C(=O)c4c(O)cccc4[C@@](C)(O)[C@H]3C[C@@H]12` [Tetracycline hydrochloride] + CCCCNC(=O)OCC#CI [3-iodo-2-propynyl butylcarbamate (IPBC)]: the growth yield (40 h) was determined as 99.3 ± 11% and the growth yield (72 h) came to 96.9 ± 6.3%.
In the same order, the values of `C[N+]1(C)CCC(OC(=O)C(O)(c2ccccc2)C2CCCC2)C1` (configuration not stated) [Glycopyrrolate] + CCCCNC(=O)OCC#CI [3-iodo-2-propynyl butylcarbamate (IPBC)] are 101 ± 14% and 98.7 ± 8.1%.
For `O=C1c2c(O)ccc(O)c2C(=O)c2c(NCCNCCO)ccc(NCCNCCO)c21` [Mitoxantrone dihydrochloride] + CCCCNC(=O)OCC#CI [3-iodo-2-propynyl butylcarbamate (IPBC)], the growth yield is, setting by setting: (40 h) 1.27 ± 1.3%; (72 h) 0%.
For `O=C1c2cccc(O)c2C(=O)c2c(O)cccc21` [1,8-Dihydroxyanthraquinone] + CCCCNC(=O)OCC#CI [3-iodo-2-propynyl butylcarbamate (IPBC)], in that order: 55.12 ± 0.16% and 77.2 ± 1.9%.
For `O=C1c2c(O)cccc2Cc2cccc(O)c21` [Anthralin] + CCCCNC(=O)OCC#CI [3-iodo-2-propynyl butylcarbamate (IPBC)], in that order: 71.8 ± 3.8% and 82.4 ± 1.3%.

The values above are taken from the supplement of paper PMC8007513.
